Screens deposited in PubChem BioAssay by National Center for Advancing Translational Sciences (NCATS).
A549 tox = A549 cytotoxicity, counter-screen for Nrf2 inhibitors; A549 ARE-Fluc cells, CellTiter-Fluor viability, 18-24 h; Potency, µM (top dose mostly 46 µM), inactives show at the top dose activity change, negative = cytotoxicity, hits mostly inhibitors; 390,000 compounds, 0.16% hits; AID 504648; also: potency is read from the fitted curve at half-maximal effect
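A549 ARE_Fluc cells in 5% FBS OPTI-MEM were exposed to compounds in concentration-response for 18-24 h at 37 deg C. Viability was read by CellTiter-Fluor fluorescence (Ex 405/Em 525) after 30 min, before the luciferase read.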
PI4K2A block = inhibitors of human PI4K2A | 420,000 compounds, 0.13% hits | purified PI4K2A, ADP-Glo luminescence, 1 h; active compounds read low | Q9BTU6 | AID 1346378 | activity change, negative = inhibition, % at 76.9 µM; in the data active = activity change below about -50%; inconclusive = mostly about -30% to -49%;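 also: -100% = wells without enzyme as full effect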
Target sequence (Q9BTU6 whole entry, looked up): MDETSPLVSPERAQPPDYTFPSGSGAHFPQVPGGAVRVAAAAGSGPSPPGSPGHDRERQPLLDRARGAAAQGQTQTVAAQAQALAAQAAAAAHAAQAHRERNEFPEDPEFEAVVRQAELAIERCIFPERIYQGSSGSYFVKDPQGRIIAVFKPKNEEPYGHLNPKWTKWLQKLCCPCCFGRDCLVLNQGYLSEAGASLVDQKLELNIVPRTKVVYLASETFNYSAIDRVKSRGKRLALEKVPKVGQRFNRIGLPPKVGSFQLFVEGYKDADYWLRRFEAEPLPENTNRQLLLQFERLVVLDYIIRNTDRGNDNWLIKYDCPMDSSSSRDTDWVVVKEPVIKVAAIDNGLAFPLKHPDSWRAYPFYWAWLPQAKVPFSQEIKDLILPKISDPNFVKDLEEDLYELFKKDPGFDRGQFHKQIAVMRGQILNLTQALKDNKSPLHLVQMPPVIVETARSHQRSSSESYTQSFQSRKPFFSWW
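ADP-Glo luminescence measured ADP generated by PI4K2A enzyme (4 ug/mL before mixing) with 1.2 mM PI substrate (pre-mix) and 300 microM ATP (pre-mix). Tris pH7.5 buffer with MgCl2, Triton X-100; 1 h reaction at ambient temperature.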
Nrf2 block = blocks Nrf2 signaling; A549 ARE-Fluc reporter, luciferase luminescence, 18-24 h; Potency, µM (doses to about 46 µM), for inactives: at the highest dose activity change, negative = inhibition, hits mostly inhibitors; 360,000 compounds, 2.1% hits; AID 504444; also: potency is read from the fitted curve at half-maximal effect; nearly all actives have a fitted effect of over 60% in size
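Two sequential reads on A549 ARE_Fluc cells exposed to compound for 18-24 h: a CellTiter-Fluor fluorescence read for viability, then a luciferase luminescence read for Nrf2/ARE activity.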
KB-3-1 tox = KB-3-1 parental cell cytotoxicity | 400,000 compounds, 1.4% hits | Potency, µM (top dose mostly 46.1 µM), hits mostly cytotoxic | KB-3-1 viability, CellTiter-Glo ATP luminescence, 72 h; also: potency is read from the fitted curve at half-maximal effect; nearly all actives have a fitted effect of over 60% in size
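Multi-concentration cytotoxicity screen in KB-3-1 cells grown in DMEM lacking phenol red with 10% FBS. After 72 h at 37 °C with compound, ATP-dependent luminescence was recorded.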
KB-V1 cytotox = KB-V1 MDR subline cytotoxicity; Potency, µM (doses to about 46.1 µM), actives largely listed as cytotoxic; AID 1347076; 400,000 compounds, 3.4% hits; KB-V1 MDR cells viability, CellTiter-Glo, 72 h; also: potency is read from the fitted curve at half-maximal effect; nearly all actives have a fitted effect of over 60% in size
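Potencies derive from concentration-effect curves fitted to normalized luminescence (CellTiter-Glo) of KB-V1 cells treated for 72 h at 37 degrees C in phenol-red-free DMEM containing 10% FBS.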
Giardia killer = Giardia lamblia killing | Giardia lamblia trophozoite viability | activity change, % at 7.66 µM, hits read low | 340,000 compounds, 0.15% hits | AID 540267; in the data active = activity change below about -80%; inconclusive = between about -30% and that limit;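 also: parasites exposed to compound for two days anaerobically before the ATP read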
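Luminescent ATP signal served as the viability read-out, measured 15-30 min after adding ATP detection reagent to trophozoites that had been incubated with compounds for 48 hrs at 37 deg C anaerobically at 100 cells/well.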
An asterisk follows results filed as active; i = inactive; ? = inconclusive; . = no result shown. Compounds with a hit are over-represented: about 5.7% of the library has one in this group of screens. Unless noted, calls follow the shape of the dose curve; as a rule, active = well fitted curve in the direction sought with a large enough effect; inconclusive = small, poorly fitted or top-dose-only effect, or another doubt; inactive = no such curve, though single readings can be large; an effect the other way counts as inactive or inconclusive. Unless noted, % is scaled to controls: 0 for no effect and ±100 for the full control effect.

SMILES	A549 tox	PI4K2A block	Nrf2 block	KB-3-1 tox	KB-V1 cytotox	Giardia killer
CS(=O)(=O)N1N=C(c2ccccc2)CC1c1ccc2nccnc2c1 (centres undefined)	0%	-3	16%	i	21µM*	-4
CC1CC(C)CN(S(=O)(=O)c2ccc(C(=O)NCc3ccc4c(c3)OCO4)cc2)C1 (centres undefined)	1%	0	10µM*	i	i	-6
COc1c(O[C@@H]2O[C@H](CO)[C@@H](O)[C@H](O)[C@H]2O)cc2c(c1OC)-c1ccc(SC)c(=O)cc1C(NC(C)=O)CC2 (some centres undefined)	-20%	-2	10%	i	i	-9
Cn1c(SCC(=O)Nc2nccs2)nnc1C1CC1	0%	-7	2%	i	?	2
CCOc1ccc2[nH]c3c(N4CCN(c5ccccn5)CC4)ncnc3c2c1	-18%	1	.	?	i	2
Cc1cc(C)cc(N(CCC(=O)Nc2nnc(C)s2)S(=O)(=O)c2ccc(Cl)cc2)c1	-2%	0	-10%	?	23µM*	8
CC(C)(C)NC(=O)c1ccc(COc2ccc(Cl)cc2Cl)o1	-2%	5	?	?	13µM*	-24
CC(=O)O[C@@H]1CC2C3CCc4cc(OC(=O)c5ccccc5)ccc4C3CCC2(C)[C@H]1OC(C)=O (some centres undefined)	.	3	.	.	.	.
c1ccc(-c2nnc3sc(CN4CCc5ccccc54)cn23)cc1	-8%	2	7%	21µM*	?	-10
CN(C(=O)c1ccc(NC(=O)Cc2cccc(NC(=O)C3CCCN(C(=O)C4CCC4)C3)c2)cc1)C1CC1 (centres undefined)	8%	-4	-8%	i	i	-28
COc1ccc(N2CCN(C(=O)CN(CCc3ccccc3)S(C)(=O)=O)CC2)cc1	2%	-1	-19%	i	?	3
Cc1ccc(S(=O)(=O)NC(=O)COc2ccccc2)cc1	9%	3	-13%	i	i	5
Cc1ccc(/C=N/Nc2nncc(-c3ccccc3)n2)o1	-1%	-1	16%	i	i	3
CC[n+]1c(/C=C(\C)SC)sc2ccccc21	-18%	-2	21µM*	i	i	-7
CC(=O)Oc1ccc(N(c2ccccc2)S(=O)(=O)c2ccc(C)cc2)cc1	2%	5	-11%	?	15µM*	-3
CCCCC(=O)NC(c1ccccc1OC)c1ccc2cccnc2c1O (centres undefined)	-25%	8	21µM*	6.5µM*	?	?
CSc1nnc(-c2sc3cc(Cl)ccc3c2Cl)n1C	-6%	4	2%	?	18µM*	5
COc1ccc(N(CC(=O)NCC2CCCO2)S(=O)(=O)c2ccc(C)cc2)cc1OC (centres undefined)	10%	0	5%	i	21µM*	12
COc1ccc2c(c1)C(=NN)c1cc(OC)ccc1-2	0%	11	2%	i	10µM*	-9
C=CCN1C(=O)/C(=C\c2ccc(Cl)cc2)N=C1SCC(=O)NC1CCCCC1	-10%	3	9%	i	?	-23
CCOC(=O)C1=C(N)n2c(s/c(=C\c3ccco3)c2=O)=C(C(=O)OCC)C1c1ccco1 (centres undefined)	?	-5	?	16µM*	4.6µM*	-6
Cc1cccc(NC(=O)CSc2nnc(SCc3ccc(Cl)cc3)s2)c1	.	2	.	.	.	.
Cn1ncc2c(N3CCN(c4ccc(Cl)c(Cl)c4)CC3)ncnc21	1%	-2	?	i	2.3µM*	7
Cc1ccc(S(=O)(=O)c2nnn3c2nc(NCc2cccs2)c2sccc23)cc1C	-2%	-2	?	i	i	.
CCOC(=O)C1CCCN(C(=O)c2cc3c(-c4cccc(OC)c4)nn(C)c3s2)C1 (centres undefined)	-21%	-1	2%	?	6.5µM*	-13
SMILES	A549 tox	PI4K2A block	Nrf2 block	KB-3-1 tox	KB-V1 cytotox	Giardia killer
CN(C)c1ncnc2c1ccn2C1OC(CO)C(O)C1O (centres undefined)	-8%	5	?	0.82µM*	?	10
CCN(CC)CCNC(=O)c1ccc2c(=O)n3nc(Nc4ccccc4OC)sc3nc2c1	15µM*	-3	?	i	i	.
CCn1c(SCC(=O)NC2CCCC2)nnc1-c1cccnc1	14%	-2	15%	i	?	-3
CC(=O)Nc1ccc(S(=O)(=O)NCCSCc2ccccc2Cl)cc1	-1%	3	10µM*	i	i	1
O=C(O)Cc1ccc2c(c1)C(=O)c1ccccc1CO2	.	-5	.	.	.	.
CNc1nc2c(c(=O)n(C)c(=O)n2C)n1CC(O)COc1ccc(OC)cc1 (centres undefined)	-8%	-3	?	?	i	.
O=C(CCCN1C(=O)c2cccnc2Oc2ccc(Cl)cc21)NCc1ccccc1F	-3%	1	-27%	i	i	.
CCCCn1c(SCC(=O)NC(C)CC)nc2ccc(N3CCOCC3)cc2c1=O (centres undefined)	2%	7	5%	i	3.3µM*	18
Cc1ccc2[nH]c(=O)c(CN(C(=O)c3cccs3)c3ccccc3)cc2c1	-16%	4	?	?	3.3µM*	-5
CC1CCN(S(=O)(=O)c2ccc(C(=O)Nc3nnc(C4CC4)o3)cc2)CC1	?	-5	12µM*	?	i	3
Cn1nnnc1Sc1ncnc2scc(-c3ccc([N+](=O)[O-])cc3)c12	?	-6	18µM*	?	i	0
Cc1[nH]c2ccccc2c1SCCNC(=O)c1ccc(Br)o1	?	-1	23µM*	i	i	7
CCn1c(SC)nnc1-c1sc2cc(Cl)ccc2c1Cl	-17%	-1	?	i	?	-1
O=C(c1cccc([N+](=O)[O-])c1)N1CCN(c2cccc(Cl)c2)CC1	-1%	1	-8%	18µM*	5.8µM*	18
CSc1cccc(NC(=O)/C=C/c2ccc(Cl)cc2)c1	-13%	-3	-28%	?	15µM*	-6
O=[N+]([O-])c1cnc(Sc2ccncn2)s1	-5%	-14	-3%	18µM*	?	17
COc1ccc(CNC(=O)c2cccc(N3CCCS3(=O)=O)c2)cc1	8%	7	-5%	i	i	.
c1csc(-c2nn3c(Cn4nnc5ccccc54)nnc3s2)c1	-1%	3	.	?	15µM*	7
O=C(CSc1nnc(COc2ccccc2)n1-c1ccc(Cl)cc1)Nc1ccc2c(c1)OCCO2	.	2	.	.	.	.
COC(=O)[C@]12C[C@H](CC(=O)NCc3ccccc3)C(=O)N(Cc3cccc4ccccc34)C1=C[C@H](C(C)(C)C)O[C@@H]2C	.	-6	.	.	.	.
COc1ccccc1N(C)S(=O)(=O)c1ccc(Cl)c(C(=O)NCc2cccnc2)c1	1%	0	-12%	i	i	-1
